Sampled rows, rich in hits. Any-hit rate of the full collection: about 4.1%.
MPTP block: inhibitors of mitochondrial permeability transition pore; isolated mouse mitochondria, Ca2+ swelling absorbance, 30 min; inhibition, % at 10 µM; 360,000 tested, 1.4% active; AID 602449;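 active = inhibition of 50% or more, scaled per plate between neutral and stimulator controls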
beta cell repl: induces beta-cell replication in MIN6 cells; proliferation, % at 10 µM; MIN6 cells proliferation, ATPlite luminescence, 48 h; cells starved in 0.2% serum; 100% = growth in 10% serum; 330,000 tested, 0.29% active;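 active = compounds whose signal lies at least 3.5 SD above the mean of all wells on their plate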
FAS-TE inh: inhibitors of human fatty acid synthase thioesterase domain; recombinant FAS-TE, OMFH fluorogenic substrate, fluorescence endpoint; 360,000 tested, 0.67% active; inhibition, % at 15 µM;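 active = compounds whose normalised, plate-corrected inhibition of enzyme fluorescence in the single-dose primary screen is 50% or more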
NR3A LBD binder: modulators (binders) of human NR3A ligand-binding domain; 340,000 tested, 2.5% active; AID 1259313; NR3A LBD differential scanning fluorimetry, Tm shift; 0% = protein alone, 100% = glycine-bound protein; Tm shift relative to glycine control, % at 25 µM;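 active = melting temperature shift of at least 10% of the positive control shift, at one fixed dose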
pCIP destab: compounds decreasing mouse p/CIP protein stability | Q05BA5 | F442A p/CIP-EGFP cells, EGFP fluorescence, 16 h | AID 1984 | decrease of EGFP signal, % at 10 µM | 290,000 tested, 0.01% active;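 active = EGFP signal decrease of at least 30% at 10 µM or well 3 SD below plate mean, unless failing retest; inactive = the rest, including hits failing retest or dose response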
Numbers stand for hits.

How did CCN(CC)S(=O)(=O)c1ccc(N2CCOCC2)c(NC(=O)c2ccc3c(c2)OCCO3)c1 do in these assays?
MPTP block: inactive; beta cell repl: inactive; FAS-TE inh: inactive; NR3A LBD binder: inactive

How did Cc1ccc(NC(=O)c2cc([N+](=O)[O-])ccc2N2CCOCC2)cc1S(=O)(=O)N1CCOCC1 do in these assays?
MPTP block: inactive; beta cell repl: inactive; FAS-TE inh: inactive; NR3A LBD binder: inactive; pCIP destab: inactive

How did COc1ccc(OC)c2sc(N(CCCN(C)C)C(=O)c3ccc(S(=O)(=O)N4CCc5ccccc5C4)cc3)nc12 do in these assays?
beta cell repl: inactive

How did O=C(C1=C[C@@H]2[C@H]3C(=O)N(c4cccc(Cl)c4)C(=O)[C@H]3[C@@H](C(=O)c3ccc(Cl)cc3)N2C=C1)c1ccccc1 do in these assays?
MPTP block: inactive; beta cell repl: inactive; FAS-TE inh: inactive; NR3A LBD binder: 14; pCIP destab: inactive

What do the screens show for `NC(=O)CC[C@H](NC(=O)OCc1ccccc1)C(=O)OCc1ccc(Cl)cc1`?
MPTP block: inactive; beta cell repl: inactive; FAS-TE inh: inactive; NR3A LBD binder: inactive; pCIP destab: inactive

Results for COc1ccc(CCN(C)C(=O)COc2ccc(C(=O)c3ccccc3)cc2)cc1OC ?
MPTP block: inactive; beta cell repl: inactive; FAS-TE inh: inactive; NR3A LBD binder: inactive

Results for CSc1ccc(OC2(C)CCN(Cc3ccc4c(c3)OCCO4)C2)cc1 (stereo unspecified) ?
MPTP block: inactive; FAS-TE inh: inactive

How did C=CCC[C@@H](Cc1ccc(F)cc1)C(=O)OC[C@@H](NC(=O)[C@@H](CC=C)CC(=O)N[C@@H](CO)Cc1ccccc1)C(C)(C)C do in these assays?
MPTP block: inactive; beta cell repl: inactive; FAS-TE inh: inactive; NR3A LBD binder: inactive

Results for Cc1ccc(S(=O)(=O)C2(C(=O)N3CCCCC3C)CC2)cc1 (stereo unspecified) ?
MPTP block: inactive; beta cell repl: inactive; FAS-TE inh: inactive; NR3A LBD binder: inactive; pCIP destab: inactive

Results for O=C(NCc1cccnc1)c1cc(C2CCCCN2S(=O)(=O)Cc2ccccc2)on1 (stereo unspecified) ?
MPTP block: inactive; FAS-TE inh: inactive

Results for CC(=O)NC(NC(=S)Nc1ccccc1Br)C(Cl)(Cl)Cl (stereo unspecified) ?
MPTP block: inactive; beta cell repl: inactive; FAS-TE inh: inactive; NR3A LBD binder: inactive; pCIP destab: inactive

Results for COc1cccc(CN2CCN(C(=O)[C@H]3O[C@@H](n4cnc5c(N)ncnc54)[C@H](O)[C@@H]3O)CC2=O)c1 ?
MPTP block: inactive; FAS-TE inh: inactive

How did Nc1nonc1-n1nnc(C(=O)N/N=C/c2cc(Br)ccc2O)c1CNc1ccccc1 do in these assays?
MPTP block: inactive; beta cell repl: inactive; FAS-TE inh: inactive; NR3A LBD binder: 23; pCIP destab: inactive

How did Cc1snc(SCc2cccc(Cl)c2)c1C#N do in these assays?
MPTP block: inactive; beta cell repl: inactive; FAS-TE inh: inactive; NR3A LBD binder: 20.2; pCIP destab: inactive

Results for COCC(=O)Nc1cc([N+](=O)[O-])ccc1C ?
MPTP block: inactive; beta cell repl: inactive; FAS-TE inh: inactive; NR3A LBD binder: inactive; pCIP destab: inactive

What do the screens show for `O=C(N/N=C/c1cccs1)[C@H]1C[C@@H]1c1ccccc1`?
MPTP block: inactive; beta cell repl: inactive; FAS-TE inh: inactive; NR3A LBD binder: 22; pCIP destab: inactive

What do the screens show for `Cc1noc(C)c1COC(=O)c1ccc(-c2nc3ccccc3s2)s1`?
MPTP block: inactive; beta cell repl: inactive; FAS-TE inh: inactive; NR3A LBD binder: 21; pCIP destab: inactive

Results for C1C2CC3C1C3C2=NN=C1C2CC3C(C2)C13 ?
MPTP block: inactive; FAS-TE inh: inactive

What do the screens show for `Oc1ccc(-c2cc(-c3ccc(O)cc3)nc(-c3ccccc3)n2)cc1`?
MPTP block: inactive; beta cell repl: inactive; FAS-TE inh: inactive; NR3A LBD binder: 29; pCIP destab: inactive

What do the screens show for `COCCNC(=O)C1CCCN(Cc2ccccc2-c2ccccc2)CC1` (stereo unspecified)?
MPTP block: inactive; FAS-TE inh: inactive

Results for NC(=S)N/N=C/c1ccc(-c2ccc(Cl)c(Cl)c2)o1 ?
MPTP block: inactive; beta cell repl: inactive; FAS-TE inh: inactive; NR3A LBD binder: inactive; pCIP destab: inactive

What do the screens show for `CN(CCCNC(=O)C1CCC(CNS(=O)(=O)c2ccccc2)CC1)Cc1ccccc1` (stereo unspecified)?
MPTP block: inactive; beta cell repl: inactive; FAS-TE inh: inactive; NR3A LBD binder: inactive; pCIP destab: inactive

Results for CC(C)C[C@@]12C(=O)N(c3cccc(Br)c3)C(=O)N1[C@H](c1ccc(F)cc1)[C@@H]1C(=O)N(C3CCCCC3)C(=O)[C@@H]12 ?
MPTP block: inactive; beta cell repl: inactive; FAS-TE inh: 86.1; NR3A LBD binder: inactive

How did COc1ccc(C(CCN(Cc2ccc(OC)c(OC)c2)C(C)=O)c2ccccc2)cc1 (stereo unspecified) do in these assays?
MPTP block: inactive; beta cell repl: inactive; FAS-TE inh: inactive; NR3A LBD binder: inactive; pCIP destab: inactive

How did CC(=O)c1cccc(CN2CCCC(C(=O)Nc3cccc(-n4cccn4)c3)C2)c1 (stereo unspecified) do in these assays?
MPTP block: inactive; beta cell repl: inactive; FAS-TE inh: inactive; NR3A LBD binder: 10; pCIP destab: inactive

Results for COC(=O)C1=CN(c2cccc(OCc3ccccc3)c2)C(N)=C(C#N)C1c1cccc(OC)c1OC (stereo unspecified) ?
MPTP block: inactive

What do the screens show for `CCOC(=O)c1ccc(Nc2nc(C)cc(C)n2)cc1`?
MPTP block: inactive; FAS-TE inh: inactive; NR3A LBD binder: inactive; pCIP destab: inactive

How did CCOc1ccc(/C=N/NC(=O)c2nnn(-c3nonc3N)c2-c2cccs2)cc1 do in these assays?
MPTP block: inactive; beta cell repl: inactive; FAS-TE inh: inactive; NR3A LBD binder: 13; pCIP destab: inactive

Results for O=C(Nc1cccc(C(=O)Nc2cccc(Br)c2)c1)c1ccccc1 ?
MPTP block: inactive; beta cell repl: inactive; FAS-TE inh: inactive; NR3A LBD binder: 35; pCIP destab: inactive

Results for O=C(Cc1nnc(NC(=O)Nc2ccc(Cl)cc2)s1)NCc1ccccc1 ?
MPTP block: inactive; beta cell repl: inactive; FAS-TE inh: inactive; NR3A LBD binder: 16; pCIP destab: inactive

How did CCN(CC)c1ncnc2c1ncn2[C@H]1CN(Cc2ccncc2)C[C@@H](CO)O1 do in these assays?
MPTP block: inactive; FAS-TE inh: inactive

How did CC(=O)Nc1ccc(C(=O)COC(=O)C2CC3CCCC(C2)C3=O)cc1 (stereo unspecified) do in these assays?
MPTP block: inactive; beta cell repl: inactive; FAS-TE inh: inactive; NR3A LBD binder: inactive

How did O=C(Nc1ccc(Oc2ccc3c(c2)C(=O)N(c2ccc(O)cc2)C3=O)cc1)c1cccs1 do in these assays?
MPTP block: inactive; beta cell repl: inactive; FAS-TE inh: inactive; NR3A LBD binder: 16; pCIP destab: inactive

Results for Oc1ccc(C=NN=C2c3ccccc3-c3ccccc32)c(O)c1 ?
MPTP block: inactive; FAS-TE inh: inactive; NR3A LBD binder: 23

Results for O=S(=O)(Nc1ccc(-c2nnc(SCc3ccc(Cl)cc3)o2)cc1)c1ccccc1 ?
MPTP block: inactive; beta cell repl: inactive; FAS-TE inh: inactive; NR3A LBD binder: 14; pCIP destab: inactive
